Most compounds without a hit are left out; they make up all but 2.4% or so of the library.
Pol kappa inh-1 = DNA polymerase kappa (human) inhibition; Q9UBT6; purified Pol kappa, fluorescent DNA synthesis assay, 10 min; Potency, µM (top dose mostly 107 µM), without a hit: at the highest dose activity, negative = inhibition, most hits filed as inhibitors; 0.53% of 400,000 active; AID 588579; further: potency means the concentration at half of the fitted maximal effect; on the % scale 0 is the no-effect control and ±100 the full control effect
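Enzyme at 10 nM met test compounds for 15 min at room temperature. Substrate addition (50 nM final) began the reaction, which was monitored by fluorescence at 0 and 10 min.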
Pol eta inh-1 = inhibitors of human DNA polymerase eta. Q9Y253. recombinant Pol eta, fluorescent DNA replication assay. Potency, µM (highest dose often 114 µM), without a hit: at the highest dose activity change, negative = inhibition, most hits filed as inhibitors. 1.2% of 390,000 active. AID 588591; further: potency means the concentration at half of the fitted maximal effect; on the % scale 0 is the no-effect control and ±100 the full control effect
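Fluorescent replication assay: 50 nM final substrate added after a 15 min room-temperature compound preincubation with 10 nM enzyme. Signal taken at 0 min and again at 10 min.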
FEN1 inhibitor = human FEN1 inhibition; Recombinant FEN1 flap cleavage, fluorescence, 15 min; Potency, µM (doses to about 114 µM), for the others: at the top dose activity change, negative = inhibition, hits mostly inhibitors; 0.35% of 390,000 active; AID 588795; further: potency means the concentration at half of the fitted maximal effect; on the % scale 0 is the no-effect control and ±100 the full control effect; nearly all actives have a fitted effect of over 65% in size
Target sequence (P39748 whole entry, looked up): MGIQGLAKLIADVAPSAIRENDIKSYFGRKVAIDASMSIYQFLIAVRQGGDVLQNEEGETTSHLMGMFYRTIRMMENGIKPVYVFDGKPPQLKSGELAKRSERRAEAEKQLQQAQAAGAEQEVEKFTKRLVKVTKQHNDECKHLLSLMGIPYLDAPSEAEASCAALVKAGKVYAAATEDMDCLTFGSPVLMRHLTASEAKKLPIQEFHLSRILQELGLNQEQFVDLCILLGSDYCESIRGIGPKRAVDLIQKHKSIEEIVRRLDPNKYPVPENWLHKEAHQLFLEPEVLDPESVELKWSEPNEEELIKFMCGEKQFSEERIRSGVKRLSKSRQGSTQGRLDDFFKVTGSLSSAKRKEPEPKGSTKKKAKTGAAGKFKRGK
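Potency values derive from four-parameter Hill fits of normalized qHTS data. The reaction used 10 nM FEN1 preincubated 15 min at room temperature with compound, then 50 nM DNA substrate, read at 0 and 15 min.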
WRN helicase inh = blocks human WRN helicase; Q14191; WRN helicase unwinding, fluorescent forked duplex, kinetic; Potency, µM (doses to about 114 µM), for inactives: top-dose activity change, negative = inhibition, most hits filed as inhibitors; 0.46% of 360,000 active; AID 651768; further: potency means the concentration at half of the fitted maximal effect; on the % scale 0 is the no-effect control and ±100 the full control effect; nearly all actives have a fitted effect of over 55% in size
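Kinetic fluorescence helicase assay: unwinding of a quenched forked DNA duplex (100 nM final) with 2 mM ATP final raises red fluorescence (525/598 nm). Compounds sat 15 min at room temperature with 20 nM WRN beforehand.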
Pol beta inh = blocks human DNA polymerase beta activity; P06746; Pol beta primer extension/strand displacement, fluorescence kinetic; Potency, µM (top dose mostly 114 µM), for inactives: at the highest dose activity change, negative = inhibition, hits mostly inhibitors; 1.3% of 340,000 active; AID 485314; further: potency means the concentration at half of the fitted maximal effect; on the % scale 0 is the no-effect control and ±100 the full control effect
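Curves were derived by four-parameter Hill fits of normalized qHTS data. The kinetic fluorescent primer-extension read was taken at 0 and 10 min after 50 nM substrate, following a 15 min room-temperature preincubation of 10 nM enzyme with compounds.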
Pol iota inh = DNA polymerase iota (human) inhibition; Q9UNA4; Potency, µM (highest dose often 115 µM), for inactives: at the top dose activity, negative = inhibition, usual class: inhibitors; 1% of 390,000 active; Pol iota fluorescent replication assay, 10 min; further: potency means the concentration at half of the fitted maximal effect
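Pol iota at 10 nM preincubated 15 min with compounds at room temperature; reaction started with fluorescent substrate, 50 nM final. Fluorescence read kinetically at 0 and 10 min; buffer-only wells as negative control.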
GALK inh confirm = galactokinase (human) inhibition, confirmation; shares compounds with Pol eta inh-1; purified GALK, Kinase-Glo ATP depletion luminescence; Potency, µM (titrated, usually from 115 µM), without a hit: at the highest dose activity, negative = inhibition, usual class: inhibitors; 70% of 150 active
Redox cycling = redox cycling activity in phenol red-HRP assay; 40% of 150 active; shares compounds with Pol eta inh-1; Phenol red-HRP H2O2 redox cycling, absorbance 600 nm; Potency, µM (highest dose often 115 µM), inactives show at the highest dose activity change, negative = H2O2 signal, usual class: inhibitors
HEK293 tox = counter-screen for GALK inhibitors: HEK293 cell cytotoxicity; 10% of 170 active; Potency, µM (series often up to 46.1 µM), without a hit: top-dose activity change, negative = cytotoxicity, hits mostly inhibitors; shares compounds with Pol eta inh-1; HEK-293 viability, ATP luminescence (CellTiter-Glo), 24/48 h; further: potency means the concentration at half of the fitted maximal effect; on the % scale 0 is the no-effect control and ±100 the full control effect
Pol kappa inh-2 = confirmation of human DNA polymerase kappa inhibitors; shares compounds with Pol eta inh-1; purified Pol-kappa, fluorescent strand-displacement substrate; Potency, µM, usual class: inhibitors; 76% of 920 active; further: potency means the concentration at half of the fitted maximal effect
Pol eta inh-2 = confirmation of human DNA polymerase eta inhibitors; 64% of 2,600 active; Potency, µM, most hits filed as inhibitors; shares compounds with Pol eta inh-1; Pol eta primer extension, TAMRA/BHQ fluorescence, 10 min; AID 720502; further: potency means the concentration at half of the fitted maximal effect
Starred values were filed as active, the others as inactive; ? = inconclusive; . = no result given; ! = repeats disagree; [ ] = remark or other dose. The call rests on the fitted dose curve; in most records, active means well fitted curve in the direction sought with a large enough effect; inconclusive means small, poorly fitted or top-dose-only effect, or another doubt; inactive means no such curve, though single readings can be large; an effect the other way counts as inactive or inconclusive.

SMILES	Pol kappa inh-1	Pol eta inh-1	FEN1 inhibitor	WRN helicase inh	Pol beta inh	Pol iota inh	Pol eta inh-2	others
CCOC(=O)C1C(C=C(C)C)C1(C)C (centres undefined)	-4%[60.1 µM]	.	.	.	.	.	.
Cc1ccc(N2C(=O)NC(=O)/C(=C\c3cc(C)n(-c4ccc(C(=O)O)cc4)c3C)C2=O)cc1	?	35µM*	-30%	-4%[11.6 µM]	?	25µM*	?
Cc1cc(C=C2C(=O)N(C)C(=O)N(C)C2=O)c(C)n1-c1ccccc1	-7%[60.1 µM]	12%	14%	1%	3%	-1%	.
CCn1nc(-c2ccccc2)nc2c(=O)n(C)c(=O)nc1-2	-8%	0.79µM*	-12%	-18%	?	-103%	.	GALK inh confirm=0.6µM*;Redox cycling=0.67µM*;HEK293 tox=?
COc1cc(O)c(C(=O)O)c(-c2cc(O)c(O)cc2C)c1	?	10µM*	?	-9%	20µM*	?	?
Cc1ccc(N2C(=O)NC(=O)/C(=C\c3ccoc3)C2=O)cc1	?	50µM*	-29%	?	?	32µM*	48*
O=c1cc(-c2ccc(O)c(O)c2)oc2c(C3O[C@H](CO)[C@@H](O)[C@H](O)[C@H]3O)c(O)cc(O)c12 (some centres undefined)	20µM*	?	-18%	-6%	20µM*	28µM*	?	Pol kappa inh-2=19*
CC(C)NC(=O)C(C)N1CCN(S(=O)(=O)c2ccc3ccccc3c2)CC1 (centres undefined)	2%	11%	-5%	-17%	3%	39%	.
O=C1CC2OCC=C3CN4CCC56c7cc([N+](=O)[O-])ccc7N1C5C2C3CC46 (centres undefined)	0%	-17%	2%	7%	6%	8%	.
Cc1ncc2n1-c1ccc(Cl)cc1C(c1ccccc1F)=NC2O (centres undefined)	16%[60.1 µM]	.	.	.	.	.	.
C=CCN1C(=O)/C(=C/c2ccc(Br)s2)C(=O)NC1=S	79µM*	20µM*	?	56µM*	?	18µM*	?
O=C(O)CC1OCC=C2CN3CCC45C6=CC(=O)C(=O)C([N+](=O)[O-])=C6NC4C1C2CC35 (centres undefined)	40µM*	5µM*	-67%	-30%	?	1.8µM*!	.	GALK inh confirm=11µM*;Redox cycling=5.3µM*;HEK293 tox=-1%
O=C(NCCc1ccccc1)[C@@H]1CC=C[C@@H]2CCN(Cc3ccc(Cl)c(Cl)c3)C(=O)[C@@H]21	-16%	-23%	?	-2%	.	15%	.
O=C1NC(=O)C2C1C1(Cl)C(Cl)=C(Cl)C2(Cl)C1(Cl)Cl (centres undefined)	-4%	-1%	-15%	1%	.	-9%	.
C[C@@H]1O[C@@H](O[C@@H]2C=C3CC[C@@H]4[C@@H](CC[C@]5(C)[C@H](c6ccc(=O)oc6)CC[C@@]45O)[C@@]3(C)CC2)[C@H](O)[C@H](O)[C@H]1O	-4%	.	-5%	.	.	-9%	.
c1ccc(N2CCC3(CCNCC3)CC2)nc1	-18%[60.1 µM]	.	.	.	.	.	.
C=CCN1C(=O)NC(=O)/C(=C/c2ccc(OC)c(CSc3ccccn3)c2)C1=O	-11%	?	-13%	?	5%	11%	.
O=C(c1ccc2c(c1)N(Cc1ccc(F)cc1Cl)C(=O)c1ccccc1S2)N1CCC2(CC1)OCCO2	-9%[60.1 µM]	-13%	7%	.	-7%	14%	.
C=CCC1(C(C)CCC)C(=O)N=C(S)NC1=O (centres undefined)	-2%[60.1 µM]	.	.	.	.	.	.
CCn1ncc(-c2ccnc3cc(C(=O)O)nn23)c1C	-20%	25µM*	-6%	-4%[11.6 µM]	?	35µM*	?
CCCCc1ccc(C(=O)O)nc1	1%[60.1 µM]	-6%	11%	6%	5%[57.1 µM]	-29%	.
COc1ccc2c(c1)c(C(=O)O)c(C)n2CC(C)C	-7%	-6%	9%	2%	9%	8%	.
CCC1C(=O)OC[C@H]1Cc1cncn1C (some centres undefined)	-8%[60.1 µM]	.	.	.	.	.	.
O=c1oc2ccccc2c(O)c1C(c1ccc([N+](=O)[O-])cc1)c1c(O)c2ccccc2oc1=O	?	20µM*	-21%	?	50µM*	?	.	GALK inh confirm=27µM*;Redox cycling=5%;HEK293 tox=-2%
Cc1cccc(N2C(=O)NC(=O)/C(=C\c3cccn3-c3ccc(Cl)cc3)C2=O)c1	79µM*	11µM*	17%	?	22µM*	22µM*	60*
SMILES	Pol kappa inh-1	Pol eta inh-1	FEN1 inhibitor	WRN helicase inh	Pol beta inh	Pol iota inh	Pol eta inh-2	others
O=C(O)C1C(C(=O)O)C2(Cl)C(Cl)=C(Cl)C1(Cl)C2(Cl)Cl (centres undefined)	79µM*	-6%	7%	2%[11.6 µM]	.	45µM*	?
O=C(O)CCC(=O)NCCC1=c2ccccc2=N/C1=C\c1c(O)n(Cc2ccc(F)cc2)c(=S)[nH]c1=O	?	50µM*	-10%	79µM*	-8%	?	?
Cc1ccccc1N1C(=O)NC(=O)/C(=C\c2cnn(-c3ccccc3)c2)C1=O	-5%	22µM*	-13%	?	16µM*	-6%	?
CCOP(=S)(OCC)Oc1ncn(-c2ccccc2)n1	17%[60.1 µM]	.	.	.	.	.	.
C=CCN1C(=O)/C(=C/c2ccc3c(c2)CCCN3CCC)C(=O)NC1=S	?	71µM*	-10%	56µM*	?	?	67*
O=C(c1ccc2c(c1)N(Cc1cccc(F)c1)C(=O)c1ccccc1S2)N1CCC2(CC1)OCCO2	-5%[60.1 µM]	?	-21%	.	22µM*	-18%	?	Pol kappa inh-2=?

From PubChem BioAssay
